Data as given in PubChem BioAssay (EPA / NIEHS).
Records with an inconclusive call do not appear. A structure can be active in one record and inactive in another. Activity calls are given as the source filed them. The calls were made as follows, unless noted: active = hit-call score of the fitted dose curve at least 0.9, where 1 is the maximum; inactive = score below 0.9.

Assays:
[1] = ATG_PXRE_CIS: Attagene CIS-FACTORIAL HepG2 Assay for human Pregnane X Receptor Element (PXRE) (AID 2282957); settings: HepG2 Attagene CIS-FACTORIAL PXRE reporter, mRNA; actives raise or lower the signal
How it was run: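 Read-out: fluorescence of reporter-specific RT-PCR products resolved by capillary electrophoresis, fitted bidirectionally relative to DMSO. Human HepG2 liver cells carried transfected cis-promoter reporter units and were exposed to chemicals for 24 h.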

[2] = ATG_RORE_CIS: Attagene CIS-FACTORIAL HepG2 Assay for human RAR-related Orphan Receptor Element (RORE) (AID 2282959); settings: HepG2 Attagene cis-factorial RORE reporter, mRNA; actives raise or lower the signal
How it was run: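 Cells were HepG2 carrying transfected cis-regulated reporter constructs, dosed for 24 hours. Total RNA was reverse-transcribed and reporter cDNA amplified, fluorescently labeled and sized by capillary electrophoresis. Activity was fitted bidirectionally relative to DMSO.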

[3] = ATG_Sox_CIS: Attagene CIS-FACTORIAL HepG2 Assay for human SRY-box transcription factor (SOX) (AID 2282960); settings: HepG2 Attagene cis-factorial SOX reporter, mRNA; actives raise or lower the signal
How it was run: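 Transient MRTU transfection of HepG2; 24 h compound incubation; TriZol RNA, oligo(dT) RT, PCR, 6-FAM primer extension, HpaI cut, CE. Bidirectional fit, DMSO = baseline.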

[4] = target: Transcription factor Sp1 (Homo sapiens) (UniProt P08047); assay: ATG_Sp1_CIS: Attagene CIS-FACTORIAL HepG2 Assay for human Specificity Protein 1 (Sp1) (AID 2282961); settings: HepG2 Sp1 cis-reporter transcription, actives raise or lower the signal
How it was run: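 Endogenous Sp1 activity was gauged in human liver HepG2 cells bearing transfected reporter units under a cis-regulating promoter. After 24 h dosing, reporter mRNA was quantified by RT-PCR with capillary electrophoresis, and activity fitted bidirectionally versus DMSO.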

[5] = ATG_SREBP_CIS: Attagene CIS-FACTORIAL HepG2 Assay for human Sterol Regulatory Element Binding (SREBP) (AID 2282962); settings: HepG2 Attagene cis-factorial SREBP reporter, mRNA; actives raise or lower the signal
How it was run: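 In this cis-format assay, HepG2 liver cells express reporters controlled by promoter elements responsive to native transcription factors. Exposure lasts 24 h; reporter mRNA fluorescence from capillary electrophoresis gives the signal, fitted bidirectionally against DMSO.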

[6] = target: Signal transducer and activator of transcription 3 (Homo sapiens) (UniProt P40763); assay: ATG_STAT3_CIS: Attagene CIS-FACTORIAL HepG2 Assay for human Signal Transducer and Activator of Transcription 3 (STAT3) (AID 2282963); settings: HepG2, Attagene cis-factorial STAT3 reporter transcription; actives raise or lower the signal
How it was run: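 Cis-factorial format: endogenous transcription factors in HepG2 drive transfected reporter units. After 24 h treatment, reporter RNA was reverse-transcribed, amplified, FAM-labelled and HpaI-digested before CE analysis; activity scored in both directions against DMSO.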

[7] = ATG_TA_CIS: Attagene CIS-FACTORIAL HepG2 Assay for human TA Basal Promoter (AID 2282964); settings: HepG2 Attagene CIS-factorial TA basal promoter reporter; actives raise or lower the signal
How it was run: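 HepG2 cells transiently transfected with multiplexed cis-promoter reporter units, dosed 24 h. Reporter mRNA measured by RT-PCR, 6-FAM labelling, HpaI digestion and capillary electrophoresis; bidirectional fit versus DMSO baseline, serving as background control.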

[8] = ATG_TCF_b_cat_CIS: Attagene CIS-FACTORIAL HepG2 Assay for human T-Cell-Factor with beta-catenin (TCF/b-cat) (AID 2282965); settings: HepG2 TCF/beta-catenin cis-reporter transcription, actives raise or lower the signal
How it was run: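 Measured: reporter mRNA in HepG2 transiently transfected with cis-promoter reporter units, 24 h after chemical addition. Fitting was bidirectional, DMSO as negative control.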

[9] = ATG_TAL_CIS: Attagene CIS-FACTORIAL HepG2 Assay for human TAL Basal Promoter (AID 2282966); settings: HepG2 Attagene cis-factorial TAL promoter reporter; actives raise or lower the signal;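 also: background control endpoint measuring basal TAL promoter reporter mRNA not a specific factor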
How it was run: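 HepG2, transient MRTU transfection, 24 h compound exposure; RNA → oligo(dT) RT → PCR → 6-FAM primer extension → HpaI digest → CE fluorescence. Bidirectional curve fit vs DMSO. Background-control readout.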

[10] = ATG_TGFb_CIS: Attagene CIS-FACTORIAL HepG2 Assay for human Transforming Growth Factor (TGF) (AID 2282967); settings: HepG2 Attagene CIS TGFb reporter, mRNA transcription; actives raise or lower the signal
How it was run: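 HepG2 cells transiently transfected with cis-promoter-driven multiplexed reporter units; 24 h compound exposure. Reporter mRNA measured by RT-PCR, 6-FAM labeling, HpaI digestion and capillary electrophoresis; bidirectional fit versus DMSO baseline.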

[11] = ATG_VDRE_CIS: Attagene CIS-FACTORIAL HepG2 Assay for human Vitamin D Receptor Element (VDRE) (AID 2282968); settings: HepG2 VDRE cis-reporter transcription, actives raise or lower the signal
How it was run: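 Measures endogenous factor activity through cis-element-driven reporter transcripts in transiently transfected HepG2. Cells are treated 24 h; reporter mRNA is quantified by RT-PCR and capillary electrophoresis; fitting is bidirectional.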

[12] = target: X-box-binding protein 1 (Homo sapiens) (UniProt P17861); assay: ATG_Xbp1_CIS: Attagene CIS-FACTORIAL HepG2 Assay for human X-box Binding Protein 1 (XBP1) (AID 2282972); settings: HepG2 XBP1 cis-element reporter, Attagene multiplex; actives raise or lower the signal
How it was run: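 Changes in reporter transcript abundance, read by RT-PCR and capillary electrophoresis, reflect endogenous transcription factor activity. Transfected HepG2 cells received compound for 24 hours; DMSO defined baseline for bidirectional analysis.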

[13] = ATG_M_19_TRANS: Attagene TRANS-FACTORIAL HepG2 Assay for M19 Transcription Factor (Internal Marker) (AID 2282974; active = hit-call score of the fitted dose curve at least 0.9, where 1 is the maximum); settings: HepG2 Attagene TRANS-FACTORIAL M19 internal marker reporter
How it was run: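 Cells: human HepG2, transiently transfected with multiplexed reporter transcription units. Exposure: 24 h. Detection: RT-PCR of reporter mRNA with capillary electrophoresis. Analysis: gain-of-signal vs DMSO.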

[14] = ATG_GAL4_TRANS: Attagene TRANS-FACTORIAL HepG2 Assay for GAL4 (Internal Marker) (AID 2282976; active = hit-call score of the fitted dose curve at least 0.9, where 1 is the maximum); settings: HepG2 Attagene TRANS GAL4 internal marker reporter
How it was run: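 RT-PCR/capillary electrophoresis readout of reporter mRNA. HepG2, transient MRTU transfection (GAL4-UAS reporters), 24 h compound exposure. Background-control endpoint, positive direction vs DMSO baseline.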

[15] = ATG_PPRE_CIS: Attagene CIS-FACTORIAL HepG2 Assay for human Peroxisome Proliferator-activated Response Element (PPRE) (AID 2282958); settings: HepG2 PPRE cis-element reporter, Attagene transcription factor profiling; actives raise or lower the signal
How it was run: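 Cells are first transfected transiently with the multiplexed reporter library, then dosed for 24 h. Total RNA is reverse-transcribed, amplified, fluorescently end-labeled and HpaI-cut before capillary electrophoresis; activity is fitted bidirectionally against DMSO controls.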

[16] = target: Glucocorticoid receptor (Homo sapiens) (UniProt P04150); assay: ATG_GR_TRANS: Attagene TRANS-FACTORIAL HepG2 Assay for human Glucocorticoid Receptor (GR) (AID 2282978; active = hit-call score of the fitted dose curve at least 0.9, where 1 is the maximum;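 also: activators score as hits since higher reporter transcript over DMSO is fitted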); settings: HepG2 Attagene TRANS GR reporter, mRNA transcription
How it was run: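 In this trans-factorial format, exogenous NR-GAL4 chimeric proteins in transfected HepG2 cells regulate GAL4-UAS reporter transcription. After 24 h treatment, reporter mRNA induction relative to DMSO is read by RT-PCR and capillary electrophoresis.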

[17] = target: Nuclear receptor subfamily 1 group I member 3 (Homo sapiens) (UniProt Q14994); assay: ATG_CAR_TRANS: Attagene TRANS-FACTORIAL HepG2 Assay for human Constitutive Androstane Receptor (CAR) (AID 2282969; active = hit-call score of the fitted dose curve at least 0.9, where 1 is the maximum;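 also: activators raise reporter mRNA above DMSO so AC50 marks induction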); settings: HepG2 Attagene TRANS-FACTORIAL CAR reporter
How it was run: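 Signal is reporter mRNA induction relative to DMSO, measured 24 h after dosing by RT-PCR with fluorescent primer extension and capillary electrophoresis. Human HepG2 liver cells carried transiently transfected chimeric NR-Gal4/GAL4-UAS reporter constructs.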

[18] = target: Estrogen receptor (Homo sapiens) (UniProt P03372); assay: ATG_ERa_TRANS: Attagene TRANS-FACTORIAL HepG2 Assay for human Estrogen Receptor alpha (ERa) (AID 2282970; active = hit-call score of the fitted dose curve at least 0.9, where 1 is the maximum); settings: HepG2 Attagene TRANS ERa GAL4 reporter, mRNA
How it was run: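 Reporter mRNA induction after 24 hours, detected by fluorescent RT-PCR and capillary electrophoresis, gives the read-out. Cells are HepG2 transiently transfected with GAL4-UAS reporter transcription units responding to chimeric NR-Gal4. Activity is taken as gain of signal over DMSO baseline.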

[19] = target: Steroid hormone receptor ERR1 (Homo sapiens) (UniProt P11474); assay: ATG_ERRa_TRANS: Attagene TRANS-FACTORIAL HepG2 Assay for human Estrogen-Related Receptor alpha (ERRa) (AID 2282971; active = hit-call score of the fitted dose curve at least 0.9, where 1 is the maximum); settings: HepG2 Attagene TRANS reporter, ERRa transactivation
How it was run: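 Transfected HepG2, 24 h dosing, ERRa-Gal4 chimera driving GAL4-UAS reporter. Readout: reporter mRNA via RT-PCR plus capillary electrophoresis (fluorescence). Positive direction vs DMSO control.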

[20] = target: Estrogen-related receptor gamma (Homo sapiens) (UniProt P62508); assay: ATG_ERRg_TRANS: Attagene TRANS-FACTORIAL HepG2 Assay for human Estrogen-Related Receptor gamma (ERRg) (AID 2282977; active = hit-call score of the fitted dose curve at least 0.9, where 1 is the maximum;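 also: hits increase reporter signal over DMSO so potencies reflect activators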); settings: HepG2 Attagene TRANS reporter, ERRg transactivation
How it was run: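 Readout: fluorescent reporter-mRNA fragments resolved by capillary electrophoresis after RT-PCR and HpaI cut. Cells: transiently transfected HepG2 carrying GAL4-UAS reporters driven by exogenous NR-Gal4 chimeras, dosed 24 h. Activity fitted upward relative to DMSO baseline.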

Sequence of Estrogen receptor (Homo sapiens) (P03372 whole entry, looked up, the tested form may be a part): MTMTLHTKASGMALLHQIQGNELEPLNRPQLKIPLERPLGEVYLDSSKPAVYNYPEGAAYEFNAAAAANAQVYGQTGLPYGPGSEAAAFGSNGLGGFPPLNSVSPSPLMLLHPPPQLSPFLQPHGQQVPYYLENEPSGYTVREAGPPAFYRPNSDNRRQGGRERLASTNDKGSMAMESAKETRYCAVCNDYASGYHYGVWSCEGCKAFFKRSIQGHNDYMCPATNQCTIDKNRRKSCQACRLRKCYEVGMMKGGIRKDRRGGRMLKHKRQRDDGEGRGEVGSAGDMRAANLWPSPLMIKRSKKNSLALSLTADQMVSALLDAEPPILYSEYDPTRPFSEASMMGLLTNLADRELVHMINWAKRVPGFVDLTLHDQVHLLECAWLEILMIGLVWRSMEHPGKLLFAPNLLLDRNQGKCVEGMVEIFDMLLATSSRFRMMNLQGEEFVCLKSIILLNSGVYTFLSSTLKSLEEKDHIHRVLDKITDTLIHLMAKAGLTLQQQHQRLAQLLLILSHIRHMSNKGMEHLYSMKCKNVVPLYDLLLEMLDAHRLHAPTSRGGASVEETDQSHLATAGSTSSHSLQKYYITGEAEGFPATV
Sequence of Steroid hormone receptor ERR1 (Homo sapiens) (P11474 whole entry, looked up, the tested form may be a part): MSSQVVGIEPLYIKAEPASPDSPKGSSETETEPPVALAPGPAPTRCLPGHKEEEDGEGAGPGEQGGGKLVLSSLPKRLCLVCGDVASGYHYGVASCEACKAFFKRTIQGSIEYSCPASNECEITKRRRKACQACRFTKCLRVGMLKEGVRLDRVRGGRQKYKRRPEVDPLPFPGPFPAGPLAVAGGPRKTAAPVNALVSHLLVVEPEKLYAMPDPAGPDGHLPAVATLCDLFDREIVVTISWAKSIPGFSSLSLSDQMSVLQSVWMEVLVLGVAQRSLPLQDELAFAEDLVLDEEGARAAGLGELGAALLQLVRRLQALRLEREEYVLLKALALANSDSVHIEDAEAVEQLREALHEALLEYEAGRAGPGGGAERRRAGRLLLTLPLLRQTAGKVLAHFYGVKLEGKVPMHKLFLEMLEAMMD
Sequence of Glucocorticoid receptor (Homo sapiens) (P04150 whole entry, looked up, the tested form may be a part): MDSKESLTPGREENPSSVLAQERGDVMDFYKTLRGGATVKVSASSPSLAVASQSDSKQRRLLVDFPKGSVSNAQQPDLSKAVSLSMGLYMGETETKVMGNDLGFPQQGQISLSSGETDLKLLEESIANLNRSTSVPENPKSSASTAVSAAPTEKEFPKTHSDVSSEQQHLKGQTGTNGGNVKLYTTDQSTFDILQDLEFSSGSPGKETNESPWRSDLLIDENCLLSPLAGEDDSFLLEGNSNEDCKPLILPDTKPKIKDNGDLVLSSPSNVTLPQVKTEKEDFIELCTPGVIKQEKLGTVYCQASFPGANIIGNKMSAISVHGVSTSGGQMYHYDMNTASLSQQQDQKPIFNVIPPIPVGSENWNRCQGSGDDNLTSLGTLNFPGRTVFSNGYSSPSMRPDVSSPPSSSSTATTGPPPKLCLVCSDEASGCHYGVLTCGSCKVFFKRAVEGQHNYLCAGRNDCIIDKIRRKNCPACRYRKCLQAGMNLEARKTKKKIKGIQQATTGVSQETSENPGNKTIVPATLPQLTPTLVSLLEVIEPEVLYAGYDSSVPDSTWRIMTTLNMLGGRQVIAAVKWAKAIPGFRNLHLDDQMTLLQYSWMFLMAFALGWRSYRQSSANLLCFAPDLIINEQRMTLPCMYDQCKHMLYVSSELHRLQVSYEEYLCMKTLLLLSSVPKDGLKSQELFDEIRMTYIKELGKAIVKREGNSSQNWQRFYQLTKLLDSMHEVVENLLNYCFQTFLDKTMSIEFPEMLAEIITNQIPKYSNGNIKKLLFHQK
Sequence of Signal transducer and activator of transcription 3 (Homo sapiens) (P40763 whole entry, looked up): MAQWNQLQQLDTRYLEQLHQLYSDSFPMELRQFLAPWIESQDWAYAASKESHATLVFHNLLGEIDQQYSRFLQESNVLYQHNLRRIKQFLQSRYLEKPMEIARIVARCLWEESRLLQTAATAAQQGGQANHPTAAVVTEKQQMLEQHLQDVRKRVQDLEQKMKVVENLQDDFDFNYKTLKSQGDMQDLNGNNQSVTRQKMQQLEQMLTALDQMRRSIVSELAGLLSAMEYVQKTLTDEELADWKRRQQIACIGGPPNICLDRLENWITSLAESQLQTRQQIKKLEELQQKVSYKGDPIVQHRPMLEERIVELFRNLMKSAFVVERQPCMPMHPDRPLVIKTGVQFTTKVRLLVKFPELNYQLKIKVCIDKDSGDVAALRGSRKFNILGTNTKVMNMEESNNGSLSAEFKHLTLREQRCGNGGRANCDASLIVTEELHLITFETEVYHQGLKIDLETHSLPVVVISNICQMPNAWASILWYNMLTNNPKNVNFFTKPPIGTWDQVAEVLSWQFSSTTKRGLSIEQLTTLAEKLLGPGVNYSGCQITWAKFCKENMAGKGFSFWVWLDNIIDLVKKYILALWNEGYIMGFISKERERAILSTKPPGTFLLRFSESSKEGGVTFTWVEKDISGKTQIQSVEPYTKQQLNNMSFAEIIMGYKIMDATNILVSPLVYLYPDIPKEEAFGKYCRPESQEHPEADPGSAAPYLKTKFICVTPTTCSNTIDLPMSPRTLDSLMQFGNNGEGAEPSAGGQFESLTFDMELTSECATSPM
Sequence of Transcription factor Sp1 (Homo sapiens) (P08047 whole entry, looked up): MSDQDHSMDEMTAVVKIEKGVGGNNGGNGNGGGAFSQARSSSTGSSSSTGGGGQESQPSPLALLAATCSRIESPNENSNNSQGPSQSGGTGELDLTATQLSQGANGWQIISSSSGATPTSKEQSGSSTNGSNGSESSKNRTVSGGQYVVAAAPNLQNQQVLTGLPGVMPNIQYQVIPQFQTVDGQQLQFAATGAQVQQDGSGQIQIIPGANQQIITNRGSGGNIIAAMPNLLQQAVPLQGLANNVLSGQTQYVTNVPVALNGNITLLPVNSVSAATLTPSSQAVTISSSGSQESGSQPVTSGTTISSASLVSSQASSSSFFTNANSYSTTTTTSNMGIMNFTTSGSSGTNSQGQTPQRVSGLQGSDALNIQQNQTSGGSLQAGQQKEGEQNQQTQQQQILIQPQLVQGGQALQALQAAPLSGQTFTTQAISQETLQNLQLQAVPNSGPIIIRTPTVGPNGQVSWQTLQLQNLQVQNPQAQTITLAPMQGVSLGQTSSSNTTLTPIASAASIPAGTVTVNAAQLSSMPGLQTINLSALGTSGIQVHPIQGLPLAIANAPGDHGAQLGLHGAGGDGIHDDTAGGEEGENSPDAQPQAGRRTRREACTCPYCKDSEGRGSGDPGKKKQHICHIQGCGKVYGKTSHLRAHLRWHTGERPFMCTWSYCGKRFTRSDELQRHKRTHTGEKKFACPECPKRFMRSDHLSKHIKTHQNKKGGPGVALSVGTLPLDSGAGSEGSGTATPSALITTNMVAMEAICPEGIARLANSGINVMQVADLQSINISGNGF
Sequence of X-box-binding protein 1 (Homo sapiens) (P17861 whole entry, looked up): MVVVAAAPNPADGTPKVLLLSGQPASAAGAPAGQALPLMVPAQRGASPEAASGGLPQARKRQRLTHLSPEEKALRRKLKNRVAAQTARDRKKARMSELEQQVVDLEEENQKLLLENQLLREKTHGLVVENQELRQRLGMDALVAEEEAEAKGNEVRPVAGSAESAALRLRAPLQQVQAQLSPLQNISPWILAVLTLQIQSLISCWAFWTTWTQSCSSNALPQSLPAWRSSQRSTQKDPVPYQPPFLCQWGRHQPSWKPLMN
Sequence of Nuclear receptor subfamily 1 group I member 3 (Homo sapiens) (Q14994 whole entry, looked up, the tested form may be a part): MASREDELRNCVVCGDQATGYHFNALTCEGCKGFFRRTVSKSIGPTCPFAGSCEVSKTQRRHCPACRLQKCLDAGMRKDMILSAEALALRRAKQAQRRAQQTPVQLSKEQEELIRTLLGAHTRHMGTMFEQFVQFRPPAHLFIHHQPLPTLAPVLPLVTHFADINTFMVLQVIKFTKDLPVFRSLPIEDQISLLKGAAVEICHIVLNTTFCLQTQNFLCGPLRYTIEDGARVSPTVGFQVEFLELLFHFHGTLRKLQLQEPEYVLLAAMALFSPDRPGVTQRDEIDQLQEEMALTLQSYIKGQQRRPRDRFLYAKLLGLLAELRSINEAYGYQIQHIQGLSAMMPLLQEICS
Sequence of Estrogen-related receptor gamma (Homo sapiens) (P62508 whole entry, looked up, the tested form may be a part): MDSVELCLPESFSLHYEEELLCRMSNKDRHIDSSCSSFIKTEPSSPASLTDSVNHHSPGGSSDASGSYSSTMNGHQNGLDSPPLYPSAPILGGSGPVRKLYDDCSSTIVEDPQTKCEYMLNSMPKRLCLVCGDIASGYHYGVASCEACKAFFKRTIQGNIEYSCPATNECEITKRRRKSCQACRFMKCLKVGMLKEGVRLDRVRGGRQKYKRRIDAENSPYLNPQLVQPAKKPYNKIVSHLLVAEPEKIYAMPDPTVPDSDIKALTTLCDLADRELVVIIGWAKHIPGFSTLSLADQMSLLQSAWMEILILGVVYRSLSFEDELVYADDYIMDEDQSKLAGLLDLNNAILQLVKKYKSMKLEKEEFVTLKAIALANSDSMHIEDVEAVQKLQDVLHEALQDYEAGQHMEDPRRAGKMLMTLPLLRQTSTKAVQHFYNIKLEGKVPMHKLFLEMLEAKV

## O=C(c1ccccc1)c1ccccc1
[1]
  AC50: 51.4 µM (active)
  outcome: inactive
[2]
  outcome: inactive
[3]
  outcome: inactive
[4]
  outcome: inactive
[5]
  outcome: inactive
[6]
  outcome: inactive
[7]
  outcome: inactive
[8]
  outcome: inactive
[9]
  outcome: inactive
[10]
  outcome: inactive
[11]
  outcome: inactive
[12]
  outcome: inactive
[13]
  outcome: inactive
[14]
  outcome: inactive

## CNNCc1ccc(C(=O)NC(C)C)cc1
[1]
  AC50: 25.7 µM (active)
  outcome: inactive
[15]
  outcome: inactive
[3]
  outcome: inactive
[5]
  outcome: inactive
[6]
  outcome: inactive
[7]
  outcome: inactive
[8]
  outcome: inactive
[9]
  outcome: inactive
[10]
  outcome: inactive
[11]
  outcome: inactive
[12]
  outcome: inactive
[13]
  outcome: inactive
[16]
  outcome: inactive

## CCCCCCCCCCCC[N+](C)(C)CCCCCCCCCCCC
[1]
  outcome: inactive
[15]
  outcome: inactive
[2]
  AC50: 26.1 µM (active)
[3]
  outcome: inactive
[4]
  outcome: inactive
[5]
  outcome: inactive
[6]
  outcome: inactive
[7]
  AC50: 26.3 µM (active)
[8]
  AC50: 25.4 µM (active)
[9]
  outcome: inactive
[10]
  outcome: inactive
[11]
  AC50: 8.42 µM (active)
[17]
  outcome: inactive
[18]
  outcome: inactive
[19]
  outcome: inactive
[12]
  outcome: inactive
[20]
  outcome: inactive
[16]
  outcome: inactive

## Cc1cncc(C)c1
[1]
  outcome: inactive
[15]
  outcome: inactive
[2]
  outcome: inactive
[3]
  outcome: inactive
[4]
  outcome: inactive
[5]
  outcome: inactive
[6]
  outcome: inactive
[7]
  outcome: inactive
[8]
  outcome: inactive
[9]
  outcome: inactive
[10]
  outcome: inactive
[11]
  outcome: inactive
[17]
  outcome: inactive
[19]
  outcome: inactive
[12]
  outcome: inactive

## c1cc[nH]c1
[1]
  outcome: inactive
[15]
  outcome: inactive
[2]
  outcome: inactive
[3]
  outcome: inactive
[4]
  outcome: inactive
[5]
  outcome: inactive
[6]
  outcome: inactive
[7]
  outcome: inactive
[8]
  outcome: inactive
[9]
  outcome: inactive
[10]
  outcome: inactive
[11]
  outcome: inactive
[18]
  outcome: inactive
[19]
  outcome: inactive
[12]
  outcome: inactive
[14]
  outcome: inactive

## c1cc2cccc3c4cccc5cccc(c(c1)c23)c54
[1]
  outcome: inactive
[15]
  outcome: inactive
[2]
  outcome: inactive
[3]
  outcome: inactive
[4]
  outcome: inactive
[5]
  outcome: inactive
[6]
  outcome: inactive
[7]
  outcome: inactive
[8]
  outcome: inactive
[9]
  outcome: inactive
[10]
  outcome: inactive
[11]
  outcome: inactive
[19]
  outcome: inactive
[12]
  outcome: inactive

## Cc1ccc(S(=O)(=O)O)cc1
[1]
  AC50: 26.3 µM (active)
  outcome: inactive
[3]
  outcome: inactive
[4]
  outcome: inactive
[5]
  outcome: inactive
[6]
  outcome: inactive
[7]
  outcome: inactive
[8]
  outcome: inactive
[9]
  outcome: inactive
[10]
  outcome: inactive
[11]
  outcome: inactive
[12]
  outcome: inactive
[14]
  outcome: inactive

## COC1=CC(=O)C[C@@H](C)[C@]12Oc1c(Cl)c(OC)cc(OC)c1C2=O
[1]
  outcome: inactive
[15]
  outcome: inactive
[2]
  outcome: inactive
[3]
  outcome: inactive
[4]
  outcome: inactive
[5]
  outcome: inactive
[6]
  outcome: inactive
[7]
  outcome: inactive
[8]
  AC50: 20.4 µM (active)
[9]
  outcome: inactive
[10]
  outcome: inactive
[11]
  outcome: inactive
[18]
  outcome: inactive
[12]
  outcome: inactive
[16]
  outcome: inactive
